In PubChem BioAssay (Tox21) one finds Potency data, which are given here for 20 compounds.

Each structure is given as a SMILES string. Where “and” joins values, the source holds several entries; their conditions need not be identical. Equal entries are not always repeated. Inconclusive results are not listed. Some structures have more than one record in an assay (separate samples or runs), and their calls can disagree. Calls of active or inactive are those of the source. Calls come from the whole dose curve; as a rule, active = well fitted curve in the direction sought with a large enough effect in the repeat runs; inconclusive = weak or mixed curves; inactive = no such curve, though single readings can be large; an effect the other way counts as inactive or inconclusive.

Experiment [1] in a line: qHTS RealTime-Glo MT Cell Viability Assay in HEK293 cells - 0 hour (AID 1224880). Note: top concentration of the series differs between compounds; nearly all actives have a fitted effect of over 45% in size. Summed up:
(§1)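 600 HEK293 cells per well, dispensed already mixed with RealTime-Glo MT reagents. Compound dosing came 5 h later. The same wells were read for luminescence at 0, 8, 16, 24, 32 and 40 h of exposure at 37 C.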
Background: Quantitative high-throughput screening tests each substance at several concentrations.

The nature of experiment [2]: A CellTox Green Cytotoxicity Assay to monitor cytotoxicity in HEK293 cells - 32 hour (AID 1224881). Note: nearly all actives have a fitted effect of over 40% in size. Note: potency is the fitted concentration of half-maximal effect. The method in brief: (§2)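 Dead-cell fluorescence measured kinetically: asymmetric cyanine dye, HEK293, 600 cells/well, 5 h settle, 23 nL cpd/DMSO, 37 C, reads 0–40 h every 8 h.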
Experiment [3] is described as follows: A CellTox Green Cytotoxicity Assay to monitor cytotoxicity in HepG2 cells - 0 hour (AID 1224882). Note: nearly all actives have a fitted effect of over 35% in size. Note: potency is the fitted concentration of half-maximal effect. Summed up:
(§3)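 First, HepG2 cells (600/well) mixed with reagent were plated; second, after 5 h at 37 C they received compounds via pintool; third, fluorescence was measured at 0 h through 40 h at 8 h intervals.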

Experiment [4] is described as follows: A CellTox Green Cytotoxicity Assay to monitor cytotoxicity in HepG2 cells - 32 hour (AID 1224883). Note: nearly all actives have a fitted effect of over 50% in size. Note: potency is the fitted concentration of half-maximal effect. Summed up:
as §3

A short description of experiment [5]: A CellTox Green Cytotoxicity Assay to monitor cytotoxicity in HEK293 cells - 8 hour (AID 1224884). Note: nearly all actives have a fitted effect of over 35% in size. Note: potency is the fitted concentration of half-maximal effect. The method in brief:
as §2

Experiment [6] can be described thus: qHTS RealTime-Glo MT Cell Viability Assay in HepG2 cells - 16 hour (AID 1224885). Note: nearly all actives have a fitted effect of over 50% in size. Note: potency is the fitted concentration of half-maximal effect. Summed up:
(§4)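 Compound treatment began 5 h after plating HepG2 cells (600/well) with NanoLuc luciferase and prosubstrate. Plates stayed at 37 C for 40 h; luminescence was captured at six time points, 0 h through 40 h.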

Experiment [7] can be described thus: qHTS RealTime-Glo MT Cell Viability Assay in HEK293 cells - 24 hour (AID 1224886). Note: nearly all actives have a fitted effect of over 50% in size. Note: potency is the fitted concentration of half-maximal effect. The method in brief: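 Quantitative high-throughput screen of the Tox21 10K library in HEK293: cells and RealTime-Glo reagents plated together, compound added at 5 h, luminescence monitored through 40 h at 37 C.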
Experiment [8] in a line: qHTS RealTime-Glo MT Cell Viability Assay in HEK293 cells - 8 hour (AID 1224887). Note: top concentration of the series differs between compounds; nearly all actives have a fitted effect of over 50% in size. The method in brief:
as §1

A short description of experiment [9]: A CellTox Green Cytotoxicity Assay to monitor cytotoxicity in HEK293 cells - 16 hour (AID 1224888). Note: nearly all actives have a fitted effect of over 35% in size. Note: potency is the fitted concentration of half-maximal effect. The method in brief: as §2
Experiment [10] in a line: qHTS RealTime-Glo MT Cell Viability Assay in HepG2 cells - 0 hour (AID 1224889). Note: nearly all actives have a fitted effect of over 50% in size. Note: potency is the fitted concentration of half-maximal effect. The method in brief:
as §4

For `CCCC(=O)O`, the Potency result in [1], in experiment [2], in experiment [3], in [4], in experiment [5] and in experiment [6] was “inactive” throughout. The Potency result in experiment [7], in experiment [8], in experiment [9] and in experiment [10] was “inactive” in each case.

Take `COc1ccc(OC)c(C(O)CNC(=O)CN)c1` (configuration not stated): the Potency result in [1], in experiment [2], in experiment [3], in experiment [4], in experiment [5] and in experiment [6] was “inactive” in each case. The Potency result in [7], in experiment [8], in experiment [9] and in experiment [10] was “inactive” throughout.

Regarding `COc1c(Cl)c(Cl)c(Cl)c(Cl)c1Cl`, the Potency entry in experiment [1], in experiment [2], in [3], in experiment [4], in experiment [5] and in [6] was “inactive” throughout. In addition, the Potency result in [7], in experiment [8], in experiment [9] and in experiment [10] was “inactive” in each case.

For `C[C@]12CCC(=O)C=C1CC[C@@H]1[C@@H]2C(=O)C[C@@]2(C)[C@H]1CC[C@]2(O)C(=O)CO`, the Potency entry in experiment [2], in [3], in [4], in [5], in experiment [6] and in experiment [7] was “inactive” each time. The Potency entry in experiment [8] and in experiment [9] was “inactive” in each case. Further, the Potency in experiment [10] is 5.49 µM (active).

As for `CNCCCC12CCC(c3ccccc31)c1ccccc12`, the Potency in experiment [2] is 49 µM (active); in experiment [4], 34.7 µM (active) and 23.9 µM (active); in experiment [6], 49 µM (active); in experiment [7], 49 µM (active). The Potency result in experiment [3] and in experiment [5] was “inactive” in each case.

As to `Nc1ccccc1N`, the Potency in experiment [2] is 50.1 µM (active); in [3] it was 50.1 µM (active) and inactive; in [4], 50.1 µM (active); in [5] it was 50.1 µM (active); in experiment [9], 50.1 µM (active). Also, the Potency entry in experiment [6], in experiment [7] and in experiment [10] was “inactive” in each case.

In the case of `CC(C)CC(C)(O)C#CC(C)(O)CC(C)C` (configuration not stated), the Potency result in experiment [1], in experiment [2], in [3], in [4], in experiment [5] and in [6] was “inactive” throughout. In addition, the Potency result in experiment [7], in experiment [9] and in experiment [10] was “inactive” throughout.

`Cc1ncc[nH]1`: the Potency entry in experiment [1], in [2], in [3], in [4], in [5] and in [6] was “inactive” each time. Further, the Potency result in experiment [7], in experiment [9] and in [10] was “inactive” in each case.

As for `OCCO`, the Potency result in [1], in experiment [2], in experiment [3], in experiment [4], in experiment [5] and in [6] was “inactive” each time. The Potency entry in experiment [7], in experiment [9] and in experiment [10] was “inactive” in each case.

`Cc1[nH]c(=O)c(C#N)cc1-c1ccncc1`: the Potency entry in experiment [1], in [2], in experiment [3], in experiment [4], in [5] and in experiment [6] was “inactive” each time. For the same compound, the Potency result in [7], in experiment [9] and in [10] was “inactive” throughout.

In the case of `NNc1ccc(C(=O)O)cc1`, the Potency result in experiment [1], in experiment [2], in experiment [3], in experiment [4], in experiment [5] and in experiment [6] was “inactive” throughout. The Potency entry in experiment [7], in experiment [9] and in experiment [10] was “inactive” in each case.

On to `CC(=O)C1(C)CC2=C(CCCC2(C)C)CC1C` (configuration not stated), for which the Potency result in experiment [1], in experiment [3], in experiment [4], in experiment [5], in experiment [6] and in experiment [7] was “inactive” throughout. Moreover, the Potency result in [9] and in experiment [10] was “inactive” in each case.

Turning to `O=c1oc(=O)c2cc3c(=O)oc(=O)c3cc12`, the Potency result in experiment [1], in [2], in experiment [3], in experiment [4], in experiment [5] and in [6] was “inactive” each time. The Potency entry in experiment [7], in [9] and in experiment [10] was “inactive” throughout.

Consider `CCCCC/C=C/C=C/C=O`, for which the Potency result in [1], in experiment [3], in experiment [5], in experiment [6], in [7] and in experiment [9] was “inactive” in each case. Besides, the Potency entry in [10] is “inactive”. In addition, the Potency was 54.5 µM (active) in experiment [2]; 54.5 µM (active) and 54.9 µM (active) in experiment [4].

For `CC(C)OC(=O)C(C)(C)Oc1ccc(C(=O)c2ccc(Cl)cc2)cc1`, the Potency entry in [1], in experiment [2], in [3], in experiment [4], in experiment [5] and in experiment [6] was “inactive” in each case. Further, the Potency entry in experiment [9] and in experiment [10] was “inactive” throughout. For the same compound, in experiment [7], the Potency is 19.5 µM (active) and 10.7 µM (active).

`O=C(/C=C/C=C/c1ccc2c(c1)OCO2)N1CCCCC1`: the Potency entry in [1], in experiment [2], in [3], in experiment [4], in experiment [5] and in experiment [6] was “inactive” throughout. In addition, the Potency result in experiment [9] and in experiment [10] was “inactive” in each case.

Take `CC(C)OB(OC(C)C)OC(C)C`: the Potency entry in experiment [1], in [2], in experiment [3], in experiment [4], in experiment [5] and in [6] was “inactive” throughout. Moreover, the Potency result in [7], in experiment [9] and in [10] was “inactive” throughout.

For the compound `CC(=O)Oc1ccccc1C(=O)Nc1ncc([N+](=O)[O-])s1`, the Potency entry in [1], in [2], in experiment [3], in experiment [4], in experiment [5] and in experiment [6] was “inactive” in each case. In addition, the Potency result in experiment [8], in experiment [9] and in experiment [10] was “inactive” throughout.

For the compound `O=C(Nc1ccc(Cl)cc1)Nc1ccc(Cl)c(Cl)c1`, the Potency entry in experiment [1], in [2], in experiment [3], in experiment [4], in experiment [5] and in experiment [6] was “inactive” in each case. Moreover, the Potency entry in experiment [8], in experiment [9] and in experiment [10] was “inactive” throughout.

For the compound `COc1cccc2c1C(=O)c1c(O)c3c(c(O)c1C2=O)C[C@@](O)(C(=O)CO)C[C@@H]3O[C@H]1C[C@H](N)[C@H](O)[C@H](C)O1`, the Potency result in [1], in experiment [2], in experiment [3], in experiment [6], in experiment [8] and in experiment [9] was “inactive” each time. The Potency result in [10] is “inactive”. Also, the Potency entry in [4] was “inactive and 21.3 µM (active)”; in [7], 155 nM (active) and 301 nM (active).
